Among the data in PubChem BioAssay AID602229 (The Scripps Research Institute Molecular Screening Center, 2012) are inhibition of corepressor binding values, retold here.

In all, about 360,000 compounds went through this assay and about 1,300 (0.36%) were called active. The sample holds actives, similar compounds and a random draw of the others, so the mix is not that of the screen.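 How the source made its calls: active means inhibition above the mean of all tested compounds plus 3 SD (cut at about 70% in these data); inactive means the rest.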

In the experiment the target is Photoreceptor-specific nuclear receptor (Homo sapiens) (UniProt Q9Y5X4). Description: NCOR release from NR2E3 in cells – cell-based, luminescence, CHO-S, Gal4-NCOR/VP16-NR2E3, primary screen (AID 602229).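 Further: 0% = DMSO with NR2E3 transfected cells and 100% = cells lacking NR2E3 construct; higher means lower luciferase signal from less NR2E3 corepressor binding.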 The note with it: CHO-S Gal4-NCOR/VP16-NR2E3 two-hybrid, luciferase; at 3.98 µM; stronger effect = higher value.
Sequence of Photoreceptor-specific nuclear receptor (Homo sapiens) (Q9Y5X4 whole entry, looked up, the tested form may be a part): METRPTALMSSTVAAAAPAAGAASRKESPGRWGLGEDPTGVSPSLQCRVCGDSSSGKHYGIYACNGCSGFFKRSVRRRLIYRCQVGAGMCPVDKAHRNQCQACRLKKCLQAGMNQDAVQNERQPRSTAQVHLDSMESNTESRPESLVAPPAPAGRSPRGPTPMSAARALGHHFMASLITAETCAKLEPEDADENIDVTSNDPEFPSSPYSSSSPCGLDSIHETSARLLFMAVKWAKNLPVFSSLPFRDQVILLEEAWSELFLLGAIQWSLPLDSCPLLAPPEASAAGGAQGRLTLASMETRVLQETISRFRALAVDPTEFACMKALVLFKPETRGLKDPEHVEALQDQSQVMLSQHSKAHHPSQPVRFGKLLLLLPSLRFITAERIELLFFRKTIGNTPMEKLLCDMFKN
In the case of `CCCCN1C[C@H](c2ccc(Br)cc2)[C@@H](CC(=O)Nc2ccc(Br)cc2)C1=O`, the inhibition of corepressor binding is -20.7% (inactive).
`CCN(CC)S(=O)(=O)c1ccc(N(C)Cc2cccc(OC)c2OC)nc1`: the inhibition of corepressor binding is 2.59% (inactive).
To `COc1ccc(-n2nc(C(=O)Nc3cc(OC)c(OC)c(OC)c3)c3ccccc3c2=O)c(OC)c1` belongs -8.33% (inactive).
Consider `O=S(=O)(c1ccc(F)cc1)N1CCN=C1SCc1cccc(F)c1`, for which the inhibition of corepressor binding is 3.65% (inactive).
As to `S=C(NN=Cc1ccccn1)Nc1ccccn1`, the inhibition of corepressor binding is 52.5% (inactive).
To `COC(=O)c1ccc(C(=O)NC2CC(C)(C)Cc3c2cnn3-c2ccc(F)cc2)nc1` (stereo not given) belongs -87.5% (inactive).
To `O=C(CCc1nnc(CCCCc2ccccc2)o1)NC(c1cccnc1)C(F)(F)F` (stereo not given) belongs -10.3% (inactive); to `OC(c1ccc(Cl)cc1)c1ncc(-c2ccc(Cl)cc2)[nH]1` (stereo not given), 71.4% (active).
As to `CC1(C(=O)NS(=O)(=O)c2ccc(Cl)cc2)CCN1C(=O)CC1CCCC1` (stereo not given), the inhibition of corepressor binding is 9.74% (inactive).
Consider `O=C(CCC1CCCC1)N=C1SC2CS(=O)(=O)CC2N1Cc1ccccc1` (stereo not given), for which the inhibition of corepressor binding was -16.6% (inactive).
Consider `OCCCNc1nccc(-c2cc(Nc3cccc(Cl)c3)ncn2)n1`, for which the inhibition of corepressor binding is 101% (active).
With `COC(=O)c1scc(C)c1NC(=O)CSc1ccc(Cl)cc1`, the inhibition of corepressor binding was 2.57% (inactive).
Take `CS(=O)(=O)c1ccc2nnn(OCC(=O)Nc3cccc(C#N)c3)c2c1`: the inhibition of corepressor binding is -3.52% (inactive).
As to `c1ccc(C(=NNc2nc3ccccc3s2)c2ccccn2)cc1`, the inhibition of corepressor binding is 89.7% (active).
Consider `Cc1nc2c(OCc3ccc(Cl)cc3Cl)cccn2c1N(C)CC1CC1`, for which the inhibition of corepressor binding is -9.82% (inactive).
With `O=C(CCn1c(=O)oc2ccccc21)Nc1ccon1`, the inhibition of corepressor binding was -8.66% (inactive).
Consider `C=CCn1c(C23CC4CC(CC(C4)C2)C3)n[nH]c1=S`, for which the inhibition of corepressor binding was -1.8% (inactive).
For the compound `O=C(CCNC(=O)c1ccc(Cl)cc1)NC1CCCc2ccccc21` (stereo not given), the inhibition of corepressor binding was -14.3% (inactive).
As to `COc1ccc(CNC(=O)COC(=O)c2sccc2C)cc1OC`, the inhibition of corepressor binding is -4.67% (inactive).
The figure for `CCCC(=O)Nc1nnc(CC(=O)OCC)s1` is 12.6% (inactive).
In the case of `OC[C@@H]1CN(Cc2ccc(F)cc2)C[C@H](n2cnc3c(NC4CCCC4)ncnc32)O1`, the inhibition of corepressor binding was -45.5% (inactive).
`Cc1ccc(NC(=S)N(CCN(C)C)Cc2cccs2)cc1C`: the inhibition of corepressor binding was -15.7% (inactive).
For `COc1ccc2c(c1)c(=Cc1ccc(N(C)C)cc1)c1cc(-c3ccccc3)[n+](C)n12`, the inhibition of corepressor binding is 82.2% (active).
As to `COc1cc(C(=O)NCc2ccc(-n3cccc3)cc2)cc(OC)c1OC`, the inhibition of corepressor binding was 11.4% (inactive).
In the case of `Cc1ccc(S(=O)(=O)NC(C)C(=O)NCc2ccc(Cl)cc2)cc1` (stereo not given), the inhibition of corepressor binding is -5.53% (inactive).
`COc1ccc(CCNC(=O)CSCc2ccc(Br)cc2)cc1OC`: the inhibition of corepressor binding is -15% (inactive).
Take `Cc1cc(C)nc(NC(=O)Nc2ccccc2C(F)(F)F)n1`: the inhibition of corepressor binding was -48.1% (inactive).
Consider `C[C@@H]1NC(=O)c2cc([N+](=O)[O-])cc(F)c2NCCC[C@@H](C(N)=O)NC(=O)[C@H](CC(N)=O)NC1=O`, for which the inhibition of corepressor binding was -1.65% (inactive).
Regarding `CCCOc1ccc(Cc2c(O)nc(SC)[nH]c2=O)cc1C`, the inhibition of corepressor binding is -21.5% (inactive).
On to `CCCOc1ccc(CN(CCO)CCO)cc1C(=O)OC`, for which the inhibition of corepressor binding was 5.92% (inactive).
Turning to `Cc1ccc(S(=O)(=O)N2[C@@H](c3ccc(Br)cc3)C(C(=O)O)=C[C@H]2CC2CCCC2)cc1`, the inhibition of corepressor binding is 77.4% (active).
In the case of `CCCN(CC(=O)Nc1ccc(C(N)=O)cc1)CC(=O)Nc1ccccc1C`, the inhibition of corepressor binding was 12.9% (inactive).
Regarding `Cc1ccc(N(CCC(=O)O)S(=O)(=O)c2cccc(C(F)(F)F)c2)cc1`, the inhibition of corepressor binding was 4.8% (inactive).
As for `CCOC(=O)C1CCN(S(=O)(=O)c2c(C)noc2C)CC1`, the inhibition of corepressor binding is -11.3% (inactive).
In the case of `Cc1nc2c(-c3ccccc3)c(C)[nH]n2c(=O)c1Cl`, the inhibition of corepressor binding is 9.97% (inactive).
As to `CCN(Cc1ccccc1)S(=O)(=O)c1cc2c3c(c1)CCN3C(=O)CC2`, the inhibition of corepressor binding was 13.4% (inactive).
The figure for `COC(=O)c1sccc1NC(=O)CSc1ccccc1NS(=O)(=O)c1cc(Cl)ccc1Cl` is 89.8% (active); for `CCc1cccc(NC(=O)C2CCCN(S(=O)(=O)c3ccc4[nH]c(=O)ccc4c3)C2)c1` (stereo not given) it is -18.2% (inactive).
`CSc1ncccc1C(=O)Nc1nc2ccc(F)cc2s1`: the inhibition of corepressor binding was 47.5% (inactive).
As to `COc1ccc(NC(=O)CC2SC(N3CCCCC3)=NC2=O)cc1OC` (stereo not given), the inhibition of corepressor binding was 8.6% (inactive).
Turning to `O=C(Nc1cc(-c2ccccc2)nn1-c1ccccc1F)c1ccc([N+](=O)[O-])cc1`, the inhibition of corepressor binding was 7.55% (inactive).
To `O=C1C=C(c2cc(C(F)(F)F)cc(C(F)(F)F)c2)C[C@@H](c2ccc3c(c2)OCO3)C1` belongs -2.34% (inactive); to `COc1cccc(N(CC(=O)NC2CCCC2)C(=O)CCCC(=O)Nc2ccccn2)c1`, -5.7% (inactive); to `CC(C)(C)Nc1nc(-c2ccccn2)nc2ccccc12`, 98.8% (active).
Regarding `O=C(Nc1nnc(-c2ccc(Cl)cc2)o1)c1ccccc1Br`, the inhibition of corepressor binding is -48% (inactive).
On to `Cc1nc2c(OCc3cccc(Cl)c3)cccn2c1N(C)CC1CC1`, for which the inhibition of corepressor binding was 79.4% (active).
`CCC(C)N1C(=O)S/C(=C/c2ccc(Sc3nc4ccccc4[nH]3)o2)C1=O` (stereo not given): the inhibition of corepressor binding is 78.5% (active).
In the case of `CC1=C(C(=O)Nc2ccccc2)C(c2cccs2)C(C#N)=C(SCC#N)N1` (stereo not given), the inhibition of corepressor binding is -12.8% (inactive).
With `COCCCn1cc(CN2CC(N(C)C)CS2(=O)=O)nn1` (stereo not given), the inhibition of corepressor binding is 20.1% (inactive).
To `Cn1nccc1C(=O)NC1CCCc2c1cnn2-c1ccccc1F` (stereo not given) belongs 105% (active); to `CC(C)C1Nc2c(C(=O)O)cccc2C(Nc2ccccc2C(=O)O)C1(C)C` (stereo not given), 6.02% (inactive); to `CCCc1cc(=O)[nH]c(SCc2ccc(C#N)cc2)n1`, -25.9% (inactive).
The figure for `COc1ccc(CC(=O)NC2CCSc3ccccc32)cc1OC` (stereo not given) is -3.29% (inactive); for `COC(=O)[C@]1(S(=O)(=O)c2ccccc2)C[C@@H]2ON=C(c3ccc(OC)cc3)[C@@H]2C1` it is -7.87% (inactive).
The figure for `Cc1nc(NC(=O)CCC(=O)O)sc1C(=O)N(C)C` is -26.6% (inactive).
